According to PubChem BioAssay AID588492 (Sanford-Burnham Center for Chemical Genomics, 2011):
The whole screen tested about 360,000 compounds, of which about 2,300 (0.64%) were called active.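 The calls were made as follows: active = compounds giving at least 50% protection of heart cells from peroxide-induced death in the single-dose screen, raw or plate-pattern-corrected value; inactive = the rest.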 Only a selection was taken, and actives are over-represented in it overall.

experiment: H9c2 cardiomyocyte survival under peroxide injury – uHTS, H9c2 cells, ATPLite luminescence, primary screen (AID 588492); conditions: H9c2 cardiomyocytes, 2 h, at 20 µM, stronger effect = higher value;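 also: 0% = DMSO wells with peroxide and 100% = DMSO wells without peroxide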

| SMILES | protection from H2O2 cell death |
| --- | --- |
| O=C(COC(=O)Cn1[nH]c(=O)c2ccccc2c1=O)Nc1c(Cl)cccc1C(F)(F)F | 88.6% (active) |
| COc1ccc(C(C)(O)c2nc(-c3ccc(C)c(C)c3)cs2)cc1 (stereo not given) | -13.4% (inactive) |
| Cc1nc(N2CCN(c3ccccn3)CC2)c2c(C)c(C(=O)Nc3ccc(F)cc3)sc2n1 | 71.4% (active) |
| CN(C)c1nc(NN)nc(Nc2ccc(F)cc2)n1 | -2.7% (inactive) |
| Oc1ccccc1C=NC1CCCCC1N=Cc1ccccc1O (stereo not given) | 7.8% (inactive) |
| O=Cc1c(N2CCN(c3cccc(Cl)c3)CC2)nc2ccccn2c1=O | 42.7% (inactive) |
| COC(=O)c1ccc2nc(-c3ccc(Cl)cc3)c(Cc3cccc(F)c3)n2c1 | -2.7% (inactive) |
| COc1ccc(-c2cc(NC=O)c3ncc(-c4ccccc4)n3c2)cc1OC | 74.5% (active) |
| COc1cc(/C=N/NC(=O)c2ccccc2)ccc1OS(=O)(=O)c1ccccc1 | 81.8% (active) |
| Cc1nnc(C)c2c(C)n(N)c(C)c12 | 15.4% (inactive) |
| CCOc1cc2c(Cl)ncnc2c(OCC)c1OCC | 0.8% (inactive) |
| CC1CCN(C(=O)CN(c2ccc(Oc3ccccc3)cc2)S(C)(=O)=O)CC1 | -13.4% (inactive) |
| COc1ccc(CC(N)c2csc(NC(=O)Cc3ccccc3)n2)cc1 (stereo not given) | 10.4% (inactive) |
| O=C(COc1ccccc1F)Nc1nc(-c2ccccn2)cs1 | 60% (active) |
| O=C(CNC(=O)c1ccc(Cl)cc1Cl)NCC(=O)Nc1ccccc1N1CCOCC1 | -2.6% (inactive) |
| Cc1cc(C(=O)OCC(=O)NCc2ccco2)c(C)n1-c1ccccc1 | -1.9% (inactive) |
| Cc1ccc2c(CSc3nncs3)cc(=O)oc2c1 | -3.2% (inactive) |
| Cc1cc(=O)oc2c(C)c(OCC(=O)NCCc3ccc(S(N)(=O)=O)cc3)ccc12 | -0.5% (inactive) |
| COc1ccc2c(c1)c(=Cc1ccc(N(C)C)cc1)c1cc(-c3ccccc3)[n+](C)n12 | -20% (inactive) |
| Cc1ccc(N/C(N)=N/c2nc(C(F)(F)F)cc(C(F)(F)F)n2)cc1 | -14.8% (inactive) |
| Cc1ccc(C(=O)N/C(=C/c2ccc(-c3cccc([N+](=O)[O-])c3)o2)C(=O)NCCCN(C)C)cc1 | -22.6% (inactive) |
| Clc1ccc(C2=CSC3=Nc4cccc5cccc(c45)N23)cc1 | -4.9% (inactive) |
| CCCCN(CCCC)CCC(O)c1cc2c(Cl)cc(Cl)cc2c2cc(C(F)(F)F)ccc12 (stereo not given) | -33.9% (inactive) |

| SMILES | protection from H2O2 cell death |
| --- | --- |
| CC1(C(=O)OCC(=O)Nc2ncc(Cl)cc2Cl)CC1(Cl)Cl (stereo not given) | -1.6% (inactive) |
| CCOC(=O)Cc1csc(SCC(=O)Nc2ccc(C)cc2F)n1 | -15.1% (inactive) |
| COc1ccc(-c2[nH]ncc2CN(C)Cc2cccnc2)c(F)c1 | -2.7% (inactive) |
| Cc1ccc(S(=O)(=O)N(C)CC(=O)OCC(=O)Nc2ccccc2)cc1 | -0.1% (inactive) |
| O=C(Nc1ccc(Cl)cc1)c1csc([C@H]2C[C@H](O)[C@@H](CO)O2)n1 | -8.3% (inactive) |
| CCOC(=O)N1CCN(Cc2oc(CO)cc(=O)c2O)CC1 | 13% (inactive) |
| O=C(O)Cn1c(Cc2ccccc2)nc2ccccc21 | 11.1% (inactive) |
| Cc1nc2ccccc2n1CC(=O)N/N=C/c1cccs1 | -3.1% (inactive) |
| CCOC(=O)c1ccc(N/C(=N/S(=O)(=O)c2ccccc2)c2ccccc2)cc1 | 1.3% (inactive) |
| Cc1ccc(-c2ccc(/C=N/NC(=O)CN3CCOCC3)o2)cc1[N+](=O)[O-] | 7.6% (inactive) |
| CCN1C(=O)[C@@H]2[C@@H]3CN(S(=O)(=O)c4ccccc4C)[C@@H](c4ccc(Cl)cc4)[C@@H]3C(=O)C[C@@H]2C1=O | 8.3% (inactive) |
| CCSc1nc(-c2ccc(OC)cc2)cc(-c2ccc(OC)cc2)c1C#N | -1% (inactive) |
| CN1CCNC(=O)C1CC(=O)N1CC=C(c2ccc(F)cc2)CC1 (stereo not given) | -0.1% (inactive) |
| Cc1ccc(/C=N/NC(=O)C2=NNC(c3ccccc3)(c3ccccc3)C2)c(O)c1 | 60.3% (active) |
| OC(c1cc(Cl)cc(Cl)c1)c1ncc(-c2ccccc2C(F)(F)F)[nH]1 (stereo not given) | -8.9% (inactive) |
| CC(=O)NC(c1cccs1)c1cc(Br)c2cccnc2c1O (stereo not given) | 43.4% (inactive) |
| Cn1c2ccc(F)cc2c2nnc(NN)nc21 | 56.4% (active) |
| COc1ccc(-c2ccc(Nc3ccc(S(=O)(=O)N4CCCC4)cc3)nn2)cc1OC | 58.5% (active) |
| COc1ccc(N(CC(=O)N/N=C/c2cccc3c2OCCO3)S(=O)(=O)c2ccc(NC(C)=O)cc2)cc1 | 26.2% (inactive) |
| NC(=O)Cn1c(=O)oc2ccccc21 | 6.1% (inactive) |
| Cc1ccc(Cl)cc1NC(=O)C1CCCN(c2cnccn2)C1 (stereo not given) | 1.6% (inactive) |
| Cc1c(CCC(=O)O)c(=O)oc2c(C)c(OCc3ccccc3Cl)ccc12 | 1.3% (inactive) |
| COc1cccc(CNc2nc3cc(-c4csc5ccccc45)sc3c(=O)n2C)c1 | -3.9% (inactive) |

| SMILES | protection from H2O2 cell death |
| --- | --- |
| Cc1ccc(OCC(=O)Nc2ccc3oc(=O)ccc3c2)cc1C | 0.6% (inactive) |
| COc1ccc2c(c1)C(NS(=O)(=O)OCC(Cl)(Cl)Cl)CCC2 (stereo not given) | -4.5% (inactive) |
| COC(=O)CN(c1cccc(C(C)=O)c1)S(C)(=O)=O | -1% (inactive) |
| N#Cc1ccc(C(c2ccc(C#N)cc2)n2cncn2)cc1 | 2.5% (inactive) |
| O=C(CN(c1ccc2c(c1)OCCO2)S(=O)(=O)c1ccccc1)Nc1ccc2c(c1)OCO2 | 79.8% (active) |
| COC(=O)C1=C(C)NC2=C(C(=O)c3ccccc32)C1c1ccc(-c2ccc(C(=O)O)cc2)o1 (stereo not given) | 60.9% (active) |
| Oc1cc2c(cc1O)CN(C(=S)NCCc1ccc(Cl)cc1)CCC2 | 74.4% (active) |
| CCc1ccc(/C=N/NC(=O)c2nnn(-c3nonc3N)c2CN2CCc3ccccc32)cc1 | -2.2% (inactive) |
| Cc1nc(N2CCN(c3ccccn3)CC2)c2c(C)c(C(=O)Nc3ccc(F)c(Cl)c3)sc2n1 | 31.9% (inactive) |
| Cc1c(Cl)c([N+](=O)[O-])nn1Cc1ccc(C(=O)N/N=C\c2cc(Cl)ccc2O)o1 | 67.5% (active) |
| COc1ccc(C(=O)CSc2nnc(NC(=O)C3CC(=O)N(c4cccc(OC)c4)C3)s2)cc1 (stereo not given) | -1.6% (inactive) |
| Cc1c(C(=O)O)nnn1-c1nonc1N | 3.3% (inactive) |
| CCc1c(C)nc2ncnn2c1N1CCC(C(=O)NCc2ccc3c(c2)OCO3)CC1 | -1.5% (inactive) |
| CCCCC(=O)Nc1cc(C)c2c(=O)oc3ccccc3c2n1 | 77.7% (active) |
| COc1ccc(-c2ccc3[nH]c4c(c3c2)CCN2C[C@H]3[C@H](C)ON(C)[C@H]3C[C@@H]42)cc1 | 54.5% (active) |
| CCCn1c(SCC(=O)c2ccc3c(c2)OCCO3)nnc1C(C)C | 2.3% (inactive) |
| COc1ccc(S(=O)(=O)NCCc2cc3ccc(C)c(C)c3[nH]c2=O)cc1 | -9.7% (inactive) |
| CCOc1ncccc1C(=O)N(CC)CC(=O)Nc1ccc(NC(C)=O)cc1 | -4.3% (inactive) |
| COc1ccc2[nH]c(=O)c(CN(Cc3cccnc3)S(=O)(=O)c3ccccc3F)cc2c1 | 60.7% (active) |
| COc1ccc2[nH]c(=O)c(CNc3ccc(C)c(C)c3)cc2c1 | 57.7% (active) |
| NC(=NC(=O)c1ccccc1)C1=C(O)CCC1=O | -0.2% (inactive) |
| CC(C)c1cc(N=O)cc(C(C)C)c1O | -7% (inactive) |
| C[C@H](NC(=O)c1nc[nH]c1C(=O)NCC(=O)OC(C)(C)C)C(=O)OCc1ccccc1 | 41.9% (inactive) |

| SMILES | protection from H2O2 cell death |
| --- | --- |
| CCN(CC(=O)NC(=O)NCc1ccccc1)Cc1nc2ccccc2c(=O)[nH]1 | 7.1% (inactive) |
| O=C(NCCN1C(=O)C2C3C=CC(C3)C2C1=O)Nc1ccccn1 (stereo not given) | -2.9% (inactive) |
| Cc1ccc(NC(=O)C2CC2c2ccccc2)cc1 (stereo not given) | -6.9% (inactive) |
| CCOC(=O)N1CCN(C(=O)CN(C2CCCCC2)S(C)(=O)=O)CC1 | -2.2% (inactive) |
| COc1ccc(OC)c(CN2C(=O)CCC2(C)C(=O)NC2CCCCCC2)c1 (stereo not given) | 1.4% (inactive) |
| CCO[C@H]1OC(C(=O)N2CCOCC2)=C[C@@H](c2ccc3c(c2)OCO3)[C@@H]1CCCO | 2.8% (inactive) |
| N#CC1(NC(=O)COC(=O)Cc2n[nH]c(=O)c3ccccc23)CCCCC1 | 30.9% (inactive) |
| Cc1ccc(C)c(NC(=O)COC(=O)c2nn(C)c(=O)c3ccccc23)c1 | 7% (inactive) |
| O=C(NCC(=O)N(CC1CCCO1)C(C(=O)NC1CCCCC1)c1ccccc1)c1ccco1 (stereo not given) | 2.8% (inactive) |
| Cc1ccc(NS(=O)(=O)c2ccc3c(c2)NC(=O)CO3)cc1 | -11.5% (inactive) |
| CC(C)c1c(C(=O)N/N=C/c2ccccc2C(=O)O)nnn1-c1nonc1N | 5.1% (inactive) |
| O=C(COC(=O)c1ccc(S(=O)(=O)N2CCCCCC2)cc1)Nc1ccccc1C(F)(F)F | 2.5% (inactive) |
| COc1cc(/C=N/NC(=O)c2cccnc2)ccc1OC(=O)c1cccc(Br)c1 | 27.2% (inactive) |
| Cc1cccc(NC(=O)N2CCCCCC2)c1C | -0.5% (inactive) |
| CCCCNC(=O)C(C)N(CCN(C)C)C(=O)CCCCCN1C(=O)NC(c2ccc(Cl)cc2)C(C(=O)OCc2ccccc2)=C1C (stereo not given) | -27% (inactive) |
| COc1ccc(C(C(=O)NCc2ccccc2)N(Cc2cccs2)C(=O)c2cnccn2)cc1 (stereo not given) | 79.8% (active) |
| CN(C)C(=O)c1cccc(-c2cnc3c(NC=O)cc(-c4ccc(F)cc4)cn23)c1 | 12.9% (inactive) |
| CCOn1c(=O)c(=O)n(O)c2ccccc21 | 3.3% (inactive) |
| CCc1nc2ccc(C(=O)NCCNC(C)=O)cn2c1N(CC)Cc1cccc(Br)c1 | 4.8% (inactive) |
| Cc1ccc(C)c(C(=O)COC(=O)Cn2[nH]c(=O)c3ccccc3c2=O)c1 | 82% (active) |
| COc1cc(-c2nnc(NC(=O)CS(=O)(=O)c3ccc(Cl)cc3)o2)cc(OC)c1OC | 6.5% (inactive) |
